Laboratory results from PubChem BioAssay (Tox21).
Several values for one entry are separate records, joined by “and”; a condition that tells them apart may be missing. Equal values may be shown once. Activity calls are given as the source filed them. Where a call stands in place of a potency, no number is given. Unless noted, calls follow the shape of the dose curve; as a rule, active = well fitted curve in the direction sought with a large enough effect in the repeat runs; inconclusive = weak or mixed curves; inactive = no such curve, though single readings can be large; an effect the other way counts as inactive or inconclusive.

Experiments:
[1] = qHTS assay to identify small molecule antagonists of the glucocorticoid receptor (GR) signaling pathway - cell viability counter screen (AID 720693); also: nearly all actives have a fitted effect of over 55% in size; also: potency is read from the fitted curve at half-maximal effect
[2] = qHTS assay for identifying genotoxic compounds that show differential cytotoxicity against isogenic chicken DT40 cell lines with known DNA damage response pathways - wild type cell line (AID 743012); also: nearly all actives have a fitted effect of over 60% in size; also: potency is read from the fitted curve at half-maximal effect
Outline: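 Wild-type DT40 cells (300/well) exposed to compounds for 40 hours at 37 C/5% CO2. Viability read by CellTiter-Glo luminescence after 30 min at room temperature.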

[3] = qHTS assay for identifying genotoxic compounds that show differential cytotoxicity against isogenic chicken DT40 cell lines with known DNA damage response pathways - Rad54/Ku70 mutant cell line (AID 743015); also: nearly all actives have a fitted effect of over 60% in size; also: potency is read from the fitted curve at half-maximal effect
[4] = qHTS assay to identify small molecule antagonists of the thyroid receptor (TR) signaling pathway - cell viability counter screen (AID 743064); also: nearly all actives have a fitted effect of over 50% in size; also: potency is read from the fitted curve at half-maximal effect
Outline: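 Rat GH3 pituitary tumor cells stably expressing two TR response elements driving luciferase were plated, rested 4 h, then dosed with library compounds and T3 (1 nM final). After 23.5 h at 37 °C, CellTiter-Fluor was added for 30 min and fluorescence recorded.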

[5] = qHTS assay to identify small molecule antagonists of the thyroid receptor (TR) signaling pathway (AID 743065); also: nearly all actives have a fitted effect of over 55% in size; also: potency is read from the fitted curve at half-maximal effect
Outline: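 GH3.TRE-Luc rat pituitary cells carrying two TR response elements driving luciferase were plated for 4 h, given compound plus 1 nM T3 (final), and incubated 23.5 h at 37 C. ONE-Glo luminescence measured reporter inhibition; CellTiter-Fluor fluorescence tracked cytotoxicity.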

[6] = target: Estrogen receptor (Homo sapiens) (UniProt P03372); assay: qHTS assay to identify small molecule agonists of the estrogen receptor alpha (ER-alpha) signaling pathway using the BG1 cell line (AID 743079); conditions: BG1Luc4E2 cells, ERE-luciferase agonist, 22 h; activation: at 70.3 µM (top of the series); also: nearly all actives have a fitted effect of over 20% in size; also: potency is read from the fitted curve at half-maximal effect
[7] = qHTS assay to identify small molecule antagonists of the estrogen receptor alpha (ER-alpha) signaling pathway using the BG1 cell line (AID 743080; calls by dose curve;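 also: BG1 cells stimulated with 17beta-estradiol alongside compound; nearly all actives have a fitted effect of over 25% in size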); conditions: BG1Luc4E2 ERE-luciferase antagonist mode, luminescence; activity change, negative = inhibition: at 70.3 µM (top of the series)
Outline: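 Endogenous full-length ER-alpha in BG1-Luc-4E2 cells drives a stably integrated 4×ERE luciferase gene; compounds were tested against 17beta-estradiol over 21.5 h, with luminescence and multiplexed viability fluorescence recorded.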

[8] = qHTS assay to identify small molecule antagonists of the estrogen receptor alpha (ER-alpha) signaling pathway using the BG1 cell line - cell viability counter screen (AID 743081);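 also: compound given together with 17beta-estradiol as the ER stimulus; nearly all actives have a fitted effect of over 45% in size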; also: potency is read from the fitted curve at half-maximal effect
[9] = qHTS assay for identifying genotoxic compounds that show differential cytotoxicity against isogenic chicken DT40 cell lines with known DNA damage response pathways - Rev3 mutant cell line (AID 743014); also: nearly all actives have a fitted effect of over 55% in size; also: potency is read from the fitted curve at half-maximal effect
[10] = qHTS assay to identify small molecule antagonists of the androgen receptor (AR) signaling pathway - cell viability counter screen (AID 743033; also: nearly all actives have a fitted effect of over 45% in size)
[11] = qHTS assay to identify small molecule antagonists of the androgen receptor (AR) signaling pathway using the MDA cell line - cell viability counter screen (AID 743041; also: nearly all actives have a fitted effect of over 45% in size; also: potency is read from the fitted curve at half-maximal effect)
Outline: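 MDA-kb2 AR-luc human breast carcinoma cells (MMTV-luciferase, AR/GR responsive) were treated with compounds plus R1881 agonist for 16 h at 37 °C. Viability was read as CellTiter-Fluor fluorescence in the same wells as the reporter assay.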

[12] = tested on: thyroid hormone receptor (rat, GH3 cells); assay: qHTS assay to identify small molecule agonists of the thyroid receptor (TR) signaling pathway (AID 743066; calls by dose curve)
[13] = target: Estrogen receptor (Homo sapiens) (UniProt P03372); assay: qHTS assay to identify small molecule antagonists of the estrogen receptor alpha (ER-alpha) signaling pathway (AID 743069; active = well fitted curve in the direction sought with a large enough effect in the signal ratio in the repeat runs, not every such curve was filed as active; inconclusive = weak or mixed curves, or effect the other way; inactive = no such curve, though single readings can be large or run the other way; the % refers to the signal ratio; also: potency is read from the fitted curve at half-maximal effect)
Outline: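 HEK293 cells stably carrying an ER-alpha-UAS-bla beta-lactamase reporter were pre-cultured overnight in 2% charcoal-stripped FBS medium. Test compounds in DMSO were added together with 17beta-estradiol for 18 hr at 37C. Read-out was fluorescence after 2 hr with LiveBLAzer B/G FRET substrate at room temperature.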

[14] = qHTS assay to identify small molecule antagonists of the estrogen receptor alpha (ER-alpha) signaling pathway - cell viability counter screen (AID 743074; calls by dose curve; also: nearly all actives have a fitted effect of over 45% in size; also: potency is read from the fitted curve at half-maximal effect)
[15] = target: Estrogen receptor (Homo sapiens) (UniProt P03372); assay: qHTS assay to identify small molecule agonists of the estrogen receptor alpha (ER-alpha) signaling pathway (AID 743075; calls by dose curve)
[16] = target: Androgen receptor (Homo sapiens) (UniProt P10275); assay: qHTS assay to identify small molecule agonists of the androgen receptor (AR) signaling pathway (AID 743036; active = well fitted activation curve with a large enough effect in the signal ratio in the repeat runs, with a control signal flat, not every such curve was filed as active; inconclusive = weak or mixed curves, or effect the other way; inactive = no such curve, though single readings can be large or run the other way; the % refers to the signal ratio)
Outline: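 Quantitative HTS of the Tox21 10K library in HEK293 cells bearing a stably integrated UAS-controlled beta-lactamase reporter. Compound exposure lasted 16 h at 37C. Reporter activity was detected by FRET substrate fluorescence after 2 h at room temperature.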

[17] = target: Androgen receptor (Homo sapiens) (UniProt P10275); assay: qHTS assay to identify small molecule agonists of the androgen receptor (AR) signaling pathway using the MDA cell line (AID 743040; also: nearly all actives have a fitted effect of over 20% in size)
Outline: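 MDA-kb2 breast carcinoma cells stably carrying an MMTV-driven luciferase reporter (AR- and GR-responsive) were seeded and held 5 h at 37C, 0% CO2, then exposed to compounds in DMSO for 16 h. Luminescence was read 30 min after ONE-Glo addition.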

[18] = target: Androgen receptor (Homo sapiens) (UniProt P10275); assay: qHTS assay to identify small molecule antagonists of the androgen receptor (AR) signaling pathway using the MDA cell line (AID 743042; also: nearly all actives have a fitted effect of over 55% in size; also: potency is read from the fitted curve at half-maximal effect)
Outline: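 MDA-kb2 cells (human breast carcinoma, stably carrying an MMTV-luciferase reporter responsive to AR and GR) were plated at 3,000 cells/well and preincubated 5 hr at 37C, then given compound plus R1881 agonist for 16 h. ONE-Glo luminescence was read.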

Aromatase (Homo sapiens) = Aromatase (Homo sapiens) (UniProt P11511); assay: qHTS assay to identify aromatase inhibitors (AID 743083); also: nearly all actives have a fitted effect of over 55% in size; also: potency is read from the fitted curve at half-maximal effect
[19] = target: Androgen receptor (Homo sapiens) (UniProt P10275); assay: qHTS assay to identify small molecule antagonists of the androgen receptor (AR) signaling pathway (AID 743035; active = well fitted inhibition curve with a large enough effect in the signal ratio in the repeat runs, not every such curve was filed as active; inconclusive = weak or mixed curves, or effect the other way; inactive = no such curve, though single readings can be large or run the other way; the % refers to the signal ratio)
Outline: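 HEK293 cells stably carrying UAS-beta-lactamase reporter, 2,000/well, given compounds plus R1881 agonist and incubated 16 h at 37C. LiveBLAzer B/G FRET substrate then added for 2 h at room temperature before fluorescence reading.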

Chain of Androgen receptor (Homo sapiens) (P10275 whole entry, looked up): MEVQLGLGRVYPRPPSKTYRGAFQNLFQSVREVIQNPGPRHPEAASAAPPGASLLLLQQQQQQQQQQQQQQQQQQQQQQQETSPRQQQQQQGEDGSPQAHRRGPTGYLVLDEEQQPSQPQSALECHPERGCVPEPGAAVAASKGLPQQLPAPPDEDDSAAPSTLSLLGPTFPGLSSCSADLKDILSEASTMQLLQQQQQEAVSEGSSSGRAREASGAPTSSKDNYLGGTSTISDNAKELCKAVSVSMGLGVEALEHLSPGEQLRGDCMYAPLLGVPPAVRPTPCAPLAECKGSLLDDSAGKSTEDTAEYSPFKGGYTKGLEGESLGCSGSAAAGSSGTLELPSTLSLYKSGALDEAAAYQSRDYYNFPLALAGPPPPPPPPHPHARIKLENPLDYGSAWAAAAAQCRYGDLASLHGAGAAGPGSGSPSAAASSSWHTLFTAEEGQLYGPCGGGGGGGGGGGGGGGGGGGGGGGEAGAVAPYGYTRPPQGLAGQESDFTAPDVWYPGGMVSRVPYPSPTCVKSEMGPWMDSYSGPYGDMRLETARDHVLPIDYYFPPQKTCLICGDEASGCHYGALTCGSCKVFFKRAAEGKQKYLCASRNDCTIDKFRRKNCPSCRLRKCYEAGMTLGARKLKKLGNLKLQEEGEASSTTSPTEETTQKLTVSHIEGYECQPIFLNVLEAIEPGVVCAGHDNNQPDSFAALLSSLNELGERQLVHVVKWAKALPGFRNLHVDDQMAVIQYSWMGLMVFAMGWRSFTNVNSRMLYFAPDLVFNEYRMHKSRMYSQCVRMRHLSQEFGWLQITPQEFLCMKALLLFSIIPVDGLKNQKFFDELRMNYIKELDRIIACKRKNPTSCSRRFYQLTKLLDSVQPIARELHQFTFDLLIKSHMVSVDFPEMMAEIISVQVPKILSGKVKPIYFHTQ
Chain of Estrogen receptor (Homo sapiens) (P03372 whole entry, looked up): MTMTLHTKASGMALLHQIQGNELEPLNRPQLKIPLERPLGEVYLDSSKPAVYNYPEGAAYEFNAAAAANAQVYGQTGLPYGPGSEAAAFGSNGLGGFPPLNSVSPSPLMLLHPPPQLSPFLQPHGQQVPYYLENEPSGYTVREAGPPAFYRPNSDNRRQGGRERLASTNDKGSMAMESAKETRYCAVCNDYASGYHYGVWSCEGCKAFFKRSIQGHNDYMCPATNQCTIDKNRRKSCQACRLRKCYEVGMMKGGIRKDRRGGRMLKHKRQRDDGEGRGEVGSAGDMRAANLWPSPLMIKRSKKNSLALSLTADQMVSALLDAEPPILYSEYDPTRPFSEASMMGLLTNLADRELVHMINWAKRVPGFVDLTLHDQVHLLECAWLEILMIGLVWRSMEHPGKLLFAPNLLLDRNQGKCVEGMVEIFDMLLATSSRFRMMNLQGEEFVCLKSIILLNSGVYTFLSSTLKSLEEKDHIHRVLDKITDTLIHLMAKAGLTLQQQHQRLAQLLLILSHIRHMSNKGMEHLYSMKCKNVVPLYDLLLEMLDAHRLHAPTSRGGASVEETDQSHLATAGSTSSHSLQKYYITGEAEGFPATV
Chain of Aromatase (Homo sapiens) (P11511 whole entry, looked up): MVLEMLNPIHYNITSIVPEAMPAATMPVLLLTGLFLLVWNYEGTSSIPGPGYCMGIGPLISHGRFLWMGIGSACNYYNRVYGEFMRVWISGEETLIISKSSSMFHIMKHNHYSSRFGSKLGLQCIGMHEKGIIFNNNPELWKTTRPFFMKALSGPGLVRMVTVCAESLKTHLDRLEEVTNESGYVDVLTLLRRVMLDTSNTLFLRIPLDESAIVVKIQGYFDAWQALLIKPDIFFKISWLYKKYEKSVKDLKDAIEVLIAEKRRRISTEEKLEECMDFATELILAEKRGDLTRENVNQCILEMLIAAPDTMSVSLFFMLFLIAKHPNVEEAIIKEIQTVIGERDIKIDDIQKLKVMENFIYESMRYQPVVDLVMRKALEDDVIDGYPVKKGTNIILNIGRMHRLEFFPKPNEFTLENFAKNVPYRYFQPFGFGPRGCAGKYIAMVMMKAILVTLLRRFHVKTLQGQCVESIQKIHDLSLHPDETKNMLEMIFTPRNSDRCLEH

SMILES	Potency [1]	Potency [2]	Potency [3]	Potency [4]	Potency [5]	Potency [6]	Potency [7]	Potency [8]	Potency [9]	Potency [10]	Potency [11]	Potency [12]	Potency [13]	Potency [14]	Potency [15]	outcome [16]	Potency [17]	Potency [18]	Potency (Aromatase (Homo sapiens))	Potency [19]
CCCCCCCC/C=C\CCCCCCCC(=O)N(C)CC(=O)O	49 µM (active)	21.7 µM (active)	27.3 µM (active)	30.6 µM (active)	61.1 µM (active)	inactive	inactive	inactive												
CC(CN(C)C)CN1c2ccccc2CCc2ccccc21 (stereo unspecified)	inactive	11.4 µM (active)			11.4 µM (active)	inactive	inactive		12.7 µM (active)	inactive	inactive	inactive	inactive	inactive	inactive					
CCN(CC)CCOC(=O)C1(C2CCCCC2)CCCCC1	inactive	26.6 µM (active)	23.7 µM (active)	26.6 µM (active)	23.7 µM (active)	inactive	inactive	inactive	21.1 µM (active)			inactive	inactive	inactive	inactive	inactive	inactive	inactive	29.8 µM (active)	
COc1cc(C(C)C)c2c(c1)S(=O)(=O)N(COc1cc(=O)n3cccc(OCCN4CCCCC4)c3n1)C2=O	inactive	13 µM (active)	13 µM (active)		13 µM (active)	inactive	inactive	inactive	16.4 µM (active)		inactive	inactive		inactive	inactive		inactive			
CCc1ccc(O)c(C(C)(C)C)c1	inactive	43.3 µM (active)	30.6 µM (active)	54.5 µM (active)	61.1 µM (active)	27.3 µM (active)	inactive	inactive	30.6 µM (active)			inactive	inactive	inactive					68.6 µM (active)	
Cc1c(C)n(Cc2ccccc2)c2ccc(C(=O)OCCN(C)C)cc12	inactive	3.76 µM (active)	6.68 µM (active)					inactive	3.76 µM (active)										inactive	
CN(C)CCCN1c2ccccc2CCc2ccccc21	inactive	13.3 µM (active) and 8.63 µM (active)	29.8 µM (active) and 9.69 µM (active)	5.96 µM (active)				inactive	23.7 µM (active) and 9.69 µM (active)		inactive	inactive		inactive					inactive	
CCN(CC)CCNc1ccc(CO)c2sc3ccccc3c(=O)c12	inactive	0.841 µM (active)	0.237 µM (active)					13.3 µM (active)	0.298 µM (active)		26.6 µM (active)		30.1 µM [inconclusive] (active)	inactive	inactive				inactive	
C=CCCCCCCC=C	inactive	inactive	inactive		inactive			inactive			inactive	inactive		inactive					inactive	
CC(C)N=C(N)/N=C(\N)Nc1ccc(Cl)cc1	inactive	3.59 µM (active)	10.1 µM (active)	inactive	2.54 µM (active)	inactive	inactive	inactive	12.7 µM (active)		inactive	inactive	inactive	inactive	inactive				inactive	
Cc1ccc2ccc3cccc4ccc1c2c34	inactive	inactive	inactive	inactive	inactive	inactive	inactive	inactive	inactive			inactive			inactive				inactive	
CCC(=O)OCCc1ccccc1	inactive	18.5 µM (active)	41.4 µM (active)	inactive	inactive	inactive	inactive	inactive	23.3 µM (active)		inactive	inactive	inactive	inactive	inactive					
COC(=O)NCCC[Si](OC)(OC)OC	inactive	61.1 µM (active)						inactive	68.6 µM (active)	inactive	inactive	inactive		inactive					inactive	
CCCC(CC)CCCCCCCN (stereo unspecified)	inactive	inactive	inactive	inactive	inactive	inactive	inactive	inactive		inactive	inactive	inactive	inactive	inactive	inactive				inactive	
CCCCCCCC/C=C/CCCOC(C)=O	inactive	inactive	inactive	inactive	inactive	inactive	inactive	inactive		inactive	inactive	inactive	inactive	inactive	inactive				inactive	
CC(C(O)c1ccccc1)N(C)CCOC(c1ccccc1)c1ccccc1 (stereo unspecified)	inactive	5.31 µM (active)	9.44 µM (active)	11.9 µM (active)	16.8 µM (active)		inactive		8.41 µM (active)		26.6 µM (active)		inactive		inactive				29.8 µM (active)	
CCCCOc1ccc(C(=O)CCN2CCCCC2)cc1	inactive	0.717 µM (active)	1.01 µM (active)	5.07 µM (active)	3.59 µM (active)	4.52 µM (active)		inactive	1.27 µM (active)		10.6 µM (active)		inactive	inactive	inactive				inactive	

SMILES	Potency [1]	Potency [2]	Potency [3]	Potency [4]	Potency [5]	Potency [6]	Potency [7]	Potency [8]	Potency [9]	Potency [10]	Potency [11]	Potency [12]	Potency [13]	Potency [14]	Potency [15]	outcome [16]	Potency [17]	Potency [18]	Potency (Aromatase (Homo sapiens))	Potency [19]
Nc1ncnc2c1ncn2[C@@H]1O[C@H](COP(=O)(O)O)[C@@H](O)[C@H]1O	inactive	inactive	inactive	inactive				inactive		inactive	inactive	inactive		21.3 µM (active)					inactive	
CCN(CC)CCSC(=O)C(c1ccccc1)c1ccccc1	inactive	26.6 µM (active)				inactive		inactive	inactive	inactive	inactive	inactive		inactive	inactive				inactive	
CCCCCCCC/C=C\CCCCCCCC(=O)NCc1ccc(O)c(OC)c1	21.3 µM (active)	13.3 µM (active)	18.8 µM (active)	6.68 µM (active)	6.68 µM (active)			inactive		inactive	inactive			inactive					inactive	
COc1cc(C=C2CCC/C(=C\c3ccc(O)c(OC)c3)C2=O)ccc1O	23.9 µM (active)	8.41 µM (active)	9.44 µM (active)		6.68 µM (active)		inactive		11.9 µM (active)				15.1 µM [inconclusive] (active)		inactive		inactive	21.1 µM (active)	21.1 µM (active)	
CN(C)c1ccc(N=NS(=O)(=O)O)cc1	inactive	22.9 µM (active)	22 µM (active)						26.1 µM (active)		14.4 µM (active)	inactive					inactive	23.7 µM (active)		
Nc1ccc2cc3ccc(N)cc3nc2c1	19 µM (active)	2.66 µM (active) and 5.45 µM (active)	1.33 µM (active) and 1.37 µM (active)						2.98 µM (active) and 2.73 µM (active)			inactive		inactive			inactive		16.8 µM (active) and 6.11 µM (active)	
C=CC(=O)OCCC#N	inactive				54.8 µM (active)			inactive	inactive	inactive	inactive	inactive		inactive		inactive	inactive	inactive		inactive
O=C1OC(=O)c2cccc3cccc1c23	inactive		13.8 µM (active)	inactive		inactive	inactive	inactive	15.5 µM (active)	inactive	inactive	inactive	inactive	inactive	inactive				inactive	
c1cc2c3c(c1)ccc1cccc(c13)C2	inactive	inactive			inactive			inactive			inactive	inactive		inactive					inactive	
O=Cc1ccc(F)cc1	inactive		19.3 µM (active)		inactive	inactive	inactive	inactive	19.3 µM (active)	inactive	inactive	inactive	inactive	inactive	inactive		inactive	inactive	inactive	inactive
CCOC(=O)[C@@](C)(N)Cc1ccc(O)c(O)c1	inactive		inactive	inactive		inactive	inactive	inactive	inactive		inactive	inactive	inactive	inactive	inactive				inactive	
COC(=O)CC(C)CCC=C(C)C (stereo unspecified)	inactive				inactive	inactive	inactive	inactive		inactive	inactive	inactive	inactive	inactive	inactive				inactive	
C=CC(=C)CCC=C(C)C	inactive							inactive		inactive	inactive	inactive		inactive					inactive	
CN1[C@@H]2CC[C@@H]1CC(OC(=O)C(CO)c1ccccc1)C2 (stereo partly specified)	inactive							inactive		inactive	inactive			inactive					inactive	
Oc1ccc(-c2ccc(O)cc2)cc1	inactive		24.5 µM (active)	inactive				inactive	17.3 µM (active)	inactive	inactive	inactive							inactive	
CCCCC(CC)COC(=O)c1ccc(O)cc1 (stereo unspecified)	43.5 µM (active)		48.6 µM (active)					inactive	43.1 µM (active) and 48.6 µM (active)	inactive	inactive	inactive		54.7 µM (active)					15.3 µM (active) and 19.3 µM (active)	
CC(C)OC(=O)c1cc(C(=O)OC(C)C)cc([N+](=O)[O-])c1	inactive		55.8 µM (active)							inactive		inactive								
